Bioassay records as filed in PubChem.
An excerpt weighted towards active compounds, which were near 3.4% of everything screened.
esBAF inh: inhibitors of esBAF chromatin remodeling in mouse ES cells. Bmi1-luciferase knock-in reporter, 24 h; 100% = twice the neutral-well signal. reporter increase, % at 12.5 µM. 350,000 compounds, 2% hits. AID 602393; in the data active means activation above about 40%; inconclusive means no clear call, values can overlap the other calls;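 further: a rise in the Bmi1 reporter signal indicates esBAF inhibition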
Wnt act: Wnt/beta-catenin pathway activation; Wnt/beta-catenin reporter cell assay, activator, plate reader; activation, % at 9.35 µM; 300,000 compounds, 1.2% hits; in the data active means activation above about 30%, passing the limit was not always enough; inconclusive means no clear call, values can overlap the other calls
HIV Env fusion: blocks HIV Env-driven cell-cell fusion; HeLa-JRFL Env/CEM21 cell fusion, luciferase; inhibition, % at 12.3 µM; 360,000 compounds, 1.1% hits;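 active means mean replicate inhibition score of at least 50 and every replicate individually at or above 50; inconclusive means only one of the two criteria met; inactive means mean below 50 and not all replicates reaching 50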
miR-122 sensor: miR-122 inhibition in Huh7 cells. 340,000 compounds, 0.3% hits. Huh7 miR-122 Renilla luciferase sensor, 48 h; neutral wells = 0, positive control = 100. activation (reporter increase), % at 12.5 µM;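 active means mean replicate activation score at least 90 and every replicate individually at or above 90; inconclusive means only one of the two criteria met; inactive means neither criterion met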;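 further: higher luciferase means less miR-122 activity so hits act as miR-122 inhibitors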
MITF act: increases MITF-driven TRPM1 promoter luciferase signal; activation, % at 12.5 µM; 300,000 compounds, 0.75% hits; SK-MEL-5 TRPM1-promoter luciferase, 24 h; % of positive control, neutral wells = 0;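 active means mean activation of at least 80% with every replicate also reaching 80%; inconclusive means mean reaches 80% but some replicate falls short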
Large screens that a line does not name were inactive; [ ] = remark or other dose.

CO[C@@H]1CN(C)C(=O)c2ccc(NC(=O)c3nc4ccccc4s3)cc2OC[C@@H](C)N(Cc2cccnc2)C[C@H]1C	esBAF inh 46 (no result: Wnt act, MITF act)
CC(C)(C)n1nnnc1C(c1cccnc1)N1CCN(C2CCCCC2)CC1 (centres undefined)	HIV Env fusion 65.0
CCOC(=O)/C=C1/SCC(=O)N1CC(=O)NC12CC3CC(CC(C3)C1)C2	HIV Env fusion 57 (no result: esBAF inh)
CC(C)NC(=O)Nc1ccc2c(c1)CC(=O)N([C@H](C)CO)C[C@H](C)[C@H](CN(C)C(=O)Nc1ccc(F)cc1)O2	none (no result: Wnt act, MITF act)
Cc1cnc(NC(=O)c2ccc3ncsc3c2)s1	Wnt act 48.4 (no result: esBAF inh, miR-122 sensor)
Cc1ccc(C(=O)CNc2ccccc2)cc1	esBAF inh 62.1 (no result: miR-122 sensor)
OC(c1ccccc1)c1ncc(-c2ccccc2F)[nH]1 (centres undefined)	esBAF inh 62 (no result: MITF act)
COc1ccc(-n2cnc3cc(C(=O)N4CCOCC4)ccc32)cc1	esBAF inh 43.5
Cc1cc(C)c(S(=O)(=O)N2CCCCC2)cc1N(C)S(=O)(=O)c1ccc(Cl)cc1	HIV Env fusion 95
Cc1ccc(O)c(NC(=O)c2cc(-c3cccs3)on2)c1	esBAF inh 52, MITF act 122
Cc1cc(C)c2c(N)c(C(=O)N/N=C/c3ccccc3)sc2n1	esBAF inh 46, Wnt act 47 (no result: MITF act)
CCN(CC)S(=O)(=O)c1ccc2nc(NC(=O)c3cccs3)sc2c1	none (no result: esBAF inh, Wnt act, HIV Env fusion)
C/C=C/c1ccc2c(c1)O[C@@H](CN(C)C(=O)C1CCOCC1)[C@H](C)CN([C@@H](C)CO)S2(=O)=O	none (no result: Wnt act, MITF act)
Cc1ccc(C(=O)CNc2ccc(Br)cc2)cc1	none (no result: Wnt act, MITF act)
C/C=C/c1ccc2c(c1)O[C@H](CN(C)Cc1ccccn1)[C@@H](C)CN([C@@H](C)CO)S2(=O)=O	none (no result: Wnt act, MITF act)
Cc1ccc(S(=O)(=O)N(C)C[C@@H]2Oc3cc(C#CC4CCCC4)ccc3S(=O)(=O)N([C@H](C)CO)C[C@H]2C)cc1	HIV Env fusion 58[16.7 µM] (no result: Wnt act, MITF act)
CCCN(C)C[C@H]1OCc2cn(nn2)CCCC(=O)N([C@H](C)CO)C[C@H]1C	none (no result: Wnt act, HIV Env fusion, MITF act)
C[C@@H]1CN([C@H](C)CO)C(=O)c2cccc(N(C)C)c2O[C@H]1CN(C)C	none (no result: Wnt act, MITF act)
O=C(c1ccco1)N1CCC(c2ccccc2)C1 (centres undefined)	esBAF inh 53.8, MITF act inconclusive (no result: Wnt act, HIV Env fusion)
COc1cccc(Nc2ncnc3sc(C)cc23)c1	esBAF inh 65.8
COc1ccc(CN2C[C@@H](C)[C@H](OC)CN(C)C(=O)c3ccc(NC(=O)c4nc5ccccc5s4)cc3OC[C@@H]2C)cc1	none (no result: Wnt act, miR-122 sensor, MITF act)
C[C@@H]1CCCCO[C@H](CN(C)C(=O)Nc2ccc(F)cc2)[C@H](C)CN([C@H](C)CO)C(=O)c2cc(NC(=O)Cc3ccccc3)ccc2O1	none (no result: Wnt act, MITF act)
Cc1cccc(C2Nc3ccccc3C(=O)N2CCc2ccccc2)n1 (centres undefined)	esBAF inh inconclusive (no result: HIV Env fusion)
Cc1cc([N+](=O)[O-])ccc1NC(=O)/C=C/c1cccs1	Wnt act 35 (no result: esBAF inh, miR-122 sensor)
CCCC#Cc1cnc2c(c1)C(=O)N([C@@H](C)CO)C[C@H](C)[C@H](CN(C)C(=O)c1ccccc1)O2	none (no result: Wnt act, MITF act)
CC(NC(=O)Cc1cccs1)C(c1cccs1)N1CCN(c2ccccc2F)CC1 (centres undefined)	HIV Env fusion 61.7 (no result: Wnt act)
COc1ccc(S(=O)(=O)N(C)C[C@H]2Oc3cc(C#CC4CC4)ccc3S(=O)(=O)N([C@H](C)CO)C[C@H]2C)cc1	miR-122 sensor 135[16.7 µM] (no result: Wnt act, MITF act)
CCC(=O)N1C[C@@H](O)COC[C@@H]2O[C@H](CC(=O)N3CCCCC3)CC[C@H]21	none (no result: Wnt act, MITF act)
N#Cc1ccc(NC(=O)c2cccs2)nc1	esBAF inh inconclusive, MITF act 86
Cc1ccc(C(=O)N/N=C/c2ccc([N+](=O)[O-])s2)cc1	none (no result: Wnt act, HIV Env fusion)
CCOC(=O)c1cc(-c2ccccc2)nn1Cc1cc(CC)no1	esBAF inh 61
C[C@@H]1CCCCO[C@H](CN(C)C(=O)Nc2ccc(F)cc2)[C@H](C)CN([C@H](C)CO)C(=O)c2cc(NS(C)(=O)=O)ccc2O1	none (no result: Wnt act, MITF act)
C[C@H](CO)N1C[C@H](C)[C@@H](CN(C)Cc2ccc(C(F)(F)F)cc2)Oc2ccc(NC(=O)C3CC3)cc2CC1=O	none (no result: Wnt act, MITF act)
CCC(C)(C)C(=O)Nc1nnc(CCc2ccccc2)s1	esBAF inh 62.2
COc1ccc(S(=O)(=O)Nc2ccc3c(c2)C(=O)N([C@@H](C)CO)C[C@@H](C)[C@H](CN(C)Cc2ccccc2)O3)cc1	none (no result: Wnt act, MITF act)
Cc1c(C(=O)Nc2ccccc2)csc1-c1ccccc1	Wnt act 59, MITF act 107 (no result: esBAF inh, HIV Env fusion)
COc1ccccc1C(=O)N=c1sc2c(C)ccc(OC)c2n1C	MITF act inconclusive
CCOc1ccc(C(=O)Nc2nnc(NC(=S)Nc3ccccc3)s2)cc1	none
Cc1noc(C)c1S(=O)(=O)Nc1ccc2c(c1)CC(=O)N([C@@H](C)CO)C[C@@H](C)[C@@H](CN(C)Cc1ccc(C(=O)O)cc1)O2	none (no result: Wnt act, MITF act)
C=CCNC(=O)/C=C/c1cccs1	none
C[C@@H]1CN([C@H](C)CO)S(=O)(=O)c2ccc(C#CC3CC3)cc2O[C@@H]1CN(C)Cc1ccc(F)cc1	none (no result: Wnt act, MITF act)
O=C(Nc1ccc2c(c1)CCC2)c1cc(F)cc(F)c1	esBAF inh 47, MITF act 83
Cc1cc(=O)oc2cc(NS(=O)(=O)c3ccccc3)ccc12	Wnt act 52 (no result: esBAF inh, MITF act)
COc1cc(N2Cc3ccccc3C2)ccc1C=O	esBAF inh 51.2 (no result: MITF act)
Cn1ccc2cc(OCc3ccccc3)ccc21	esBAF inh 49.4
CNC[C@H]1OCCCC[C@@H](C)Oc2ccc(NC(=O)Nc3ccc(F)cc3)cc2C(=O)N([C@H](C)CO)C[C@@H]1C	none (no result: Wnt act, MITF act)
O=S(=O)(c1ccccc1F)N1CCCCN2[C@H](CO)[C@@H](c3ccc(-c4ccccc4)cc3)[C@@H]2C1	none (no result: esBAF inh, Wnt act, HIV Env fusion, MITF act)
CO[C@H]1CN(C)C(=O)c2cc(NS(=O)(=O)Cc3ccccc3)ccc2OC[C@@H](C)NC[C@H]1C	none (no result: Wnt act, miR-122 sensor, MITF act)
O=C(CSCc1ccccc1)Nc1cccc(F)c1	Wnt act 63, MITF act 95 (no result: esBAF inh, miR-122 sensor)
CCOC(=O)N/C(N)=N/c1nc2ccccc2s1	esBAF inh 57, Wnt act 56 (no result: MITF act)
CCNC(=O)C[C@@H]1CC[C@@H]2[C@@H](COc3ccc(NC(=O)Nc4cccc(C)c4)cc3C(=O)N2C)O1	none (no result: Wnt act, MITF act)
OC(CNc1nc(C(F)(F)F)nc2ccccc12)c1ccccc1 (centres undefined)	HIV Env fusion 58
C[C@@H]1CCCCO[C@@H](CN(C)S(=O)(=O)c2ccc(F)cc2)[C@@H](C)CN([C@H](C)CO)C(=O)c2cc(NC(=O)Nc3ccc(C(F)(F)F)cc3)ccc2O1	none (no result: Wnt act, MITF act)
COc1ccc(S(=O)(=O)Nc2ccc3c(c2)C(=O)N([C@@H](C)CO)C[C@@H](C)[C@H](CN(C)Cc2ccc(C(F)(F)F)cc2)O3)cc1	none (no result: Wnt act, HIV Env fusion, MITF act)
CCCC#Cc1ccc2c(c1)O[C@@H](CN(C)C(=O)c1cnccn1)[C@@H](C)CN([C@@H](C)CO)S2(=O)=O	none (no result: Wnt act, MITF act)
CCC(C)NC(=O)c1cc(-c2ccccc2O)on1 (centres undefined)	esBAF inh 57 (no result: MITF act)
C[C@@H]1CN([C@H](C)CO)C(=O)c2cccc(NC(=O)Nc3ccccc3)c2O[C@@H]1CN(C)C	none (no result: Wnt act, MITF act)
Cc1oc(-c2ccccc2F)nc1CN1CCC(C(=O)NCCC2=CCCCC2)CC1	HIV Env fusion 90
CN(CC1CCCO1)S(=O)(=O)c1ccc(C(=O)Nc2ccc3c(c2)OCO3)cc1 (centres undefined)	none (no result: esBAF inh, miR-122 sensor)
COc1cccc(NC(=O)CN(c2ccccc2OC)S(=O)(=O)c2cccs2)c1	HIV Env fusion 64
